Measurements published in the supplement of paper PMC6555819.

Experiments:
Assay in all cases: PBM binding z-score (relative to random genomic background probes); higher = stronger binding; sequences stand for … in GC…GCGATTGACAGCGTAGAATGAAGG
[1] = tested on: PPARg:RXRa DBDmut IVT, anti-RXR (DBD mutation: RXRa K156A/R161A, NR concentration 270 nM, RXRa partner concentration 90 nM)
How it was run: (§1)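 Antibodies against each partner of ligand-free nuclear receptor dimers (one per run) detected binding on custom Agilent 4×180K protein-binding microarrays after 1 h incubation. The double-stranded probes had 34-nt variable regions carrying direct-repeat seeds, single-nucleotide variants, half-site ablations and random human genomic background sequences. Binding z-scores, from regression-normalized fluorescence, use the random background probes as reference.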

[2] = tested on: PPARg:RXRa IVT, anti-PPARg (NR concentration 270 nM, RXRa partner concentration 90 nM)
How it was run: as §1

[3] = tested on: PPARg DBDmut:RXRa IVT, anti-PPARg (DBD mutation: PPARg1 K132A/R137A, NR concentration 270 nM, RXRa partner concentration 90 nM)
How it was run: as §1

[4] = tested on: PPARg DBDmut IVT, anti-PPARg (DBD mutation: PPARg1 K132A/R137A, NR concentration 270 nM)
How it was run: as §1

[5] = tested on: PPARg homodimer (NR concentration 180 nM)
How it was run: as §1

[6] = tested on: PXR:RXRa (NR concentration 270 nM, RXRa partner concentration 90 nM)
How it was run: as §1

[7] = tested on: PXR homodimer (NR concentration 270 nM)
How it was run: as §1

[8] = tested on: RARa:RXR (NR concentration 270 nM, RXRa partner concentration 90 nM)
How it was run: as §1

[9] = tested on: RARa homodimer (NR concentration 270 nM)
How it was run: as §1

[10] = tested on: RARb:RXRa (NR concentration 270 nM, RXRa partner concentration 90 nM)
How it was run: as §1

[11] = tested on: RARb homodimer (NR concentration 270 nM)
How it was run: as §1

[12] = tested on: RARg:RXRa (NR concentration 270 nM, RXRa partner concentration 90 nM)
How it was run: as §1

[13] = tested on: RARg homodimer (NR concentration 270 nM)
How it was run: as §1

[14] = tested on: RXRa DBDmut IVT, anti-RXR (DBD mutation: RXRa K156A/R161A, NR concentration 90 nM)
How it was run: as §1

[15] = tested on: RXRa homodimer (NR concentration 180 nM)
How it was run: as §1

[16] = tested on: THRa:RXRa (NR concentration 90 nM, RXRa partner concentration 90 nM)
How it was run: as §1

[17] = tested on: THRa homodimer (NR concentration 90 nM)
How it was run: as §1

[18] = tested on: VDR homodimer (NR concentration 270 nM)
How it was run: as §1

Row | Sequence | PBM binding z-score [1] | PBM binding z-score [2] | PBM binding z-score [3] | PBM binding z-score [4] | PBM binding z-score [5] | PBM binding z-score [6] | PBM binding z-score [7] | PBM binding z-score [8] | PBM binding z-score [9] | PBM binding z-score [10] | PBM binding z-score [11] | PBM binding z-score [12] | PBM binding z-score [13] | PBM binding z-score [14] | PBM binding z-score [15] | PBM binding z-score [16] | PBM binding z-score [17] | PBM binding z-score [18]
1 | GCTATTTGGTCAGTAAAAGGTCACACACCGGTCG | 1.19 | 3.03 | 0.901 | 1.1 | 3.8 | 5.12 | 1.46 | 5.67 | 2.38 | 4.45 | 5.41 | 5.36 | 4.76 | 0.964 | 5.44 | 3.91 | 2.43 | 2
2 | CGTCCAATGTCAGCAGGTCAGTGAAAGCGACGTG | 0.4 | 0.811 | -0.067 | -0.189 | 1.33 | 0.416 | -0.258 | 1.17 | 0.0652 | 2.6 | 2.76 | 2.04 | 2.59 | 0.442 | 0.9 | 1.31 | 0.239 | 0.584
3 | CCTCGGCGGACAACAGGAGGTCAGAGCTGCCAGA | -0.701 | -0.463 | -0.701 | -1.7 | 0.632 | 1.32 | 0.232 | 1.76 | 0.119 | 1.96 | 2.88 | 2.16 | 2.04 | -0.404 | 1.71 | 1.75 | 0.00224 | 0.257
4 | ACAGACAGGTGAGTGAAGGTAAATCAGCTGGACG | 0.437 | 0.547 | -0.117 | 0.0853 | 0.0194 | -0.359 | -0.168 | 0.0806 | -0.397 | 0.388 | -0.00718 | 0.297 | 0.417 | -0.64 | 0.24 | 1.31 | -0.577 | -0.366
